In experiment [1] the target is Myc proto-oncogene protein (Homo sapiens) (UniProt P01106). As to the kind of experiment: ATG_Myc_CIS: Attagene CIS-FACTORIAL HepG2 Assay for human Myelocytomatosis (Myc) Proto-Oncogene Transcription Factor (AID 2282990). The conditions noted are these: HepG2, Attagene cis-reporter transcription factor activity; actives raise or lower the signal. The method, boiled down:
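HepG2 cells transiently transfected with multiple cis-promoter-driven reporter transcription units, so endogenous TF activity is read. After 24 h compound exposure, reporter mRNA was quantified by RT-PCR, 6-FAM labelling, HpaI digestion and capillary electrophoresis; bidirectional fit versus DMSO.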

A short description of experiment [2]: ATG_NF_kB_CIS: Attagene CIS-FACTORIAL HepG2 Assay for human Nuclear Factor Kappa B (NF-kB) (AID 2282991). Conditions: HepG2 Attagene cis-factorial NF-kB reporter mRNA; actives raise or lower the signal. The method, boiled down:
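Read-out: reporter transcript levels quantified by RT-PCR plus capillary electrophoresis of 6-FAM-labelled, HpaI-cut fragments. Transfected HepG2 cells, 24 h compound exposure, endogenous NF-kB-driven cis element; gain or loss scored versus DMSO.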

Experiment [3] deals with Cellular tumor antigen p53 (Homo sapiens) (UniProt P04637). The experiment can be described thus: ATG_p53_CIS: Attagene CIS-FACTORIAL HepG2 Assay for human p53 Transcription Factor (AID 2282994). Conditions: HepG2 p53 cis-element reporter, Attagene mRNA; actives raise or lower the signal. The method, boiled down:
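In HepG2 cells, reporter transcription units under cis-regulatory promoters were transiently introduced. Following 24 h treatment, RNA was processed to labelled, digested cDNA fragments read by capillary electrophoresis; fitting was bidirectional versus DMSO.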

Experiment [4] addresses human Peroxisome Proliferator-activated Receptor delta (PPARd), PPARD (gene 5467) (UniProt Q03181). The experiment can be described thus: ATG_PPARd_TRANS: Attagene TRANS-FACTORIAL HepG2 Assay for human Peroxisome Proliferator-activated Receptor delta (PPARd) (AID 2283002; active means hit-call score of the fitted dose curve at least 0.9, where 1 is the maximum). The method, boiled down:
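HepG2 cells transiently transfected with multiplexed GAL4-UAS reporter units and exogenous chimeric NR-Gal4 proteins; 24 h compound exposure. Reporter mRNA measured by RT-PCR, 6-FAM labelling, HpaI digestion and capillary electrophoresis; gain of signal versus DMSO.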

The target of experiment [5] is Nuclear receptor subfamily 1 group I member 2 (Homo sapiens) (UniProt O75469). As to the kind of experiment: ATG_PXR_TRANS: Attagene TRANS-FACTORIAL HepG2 Assay for human Pregnane X Receptor (PXR) (AID 2283008; active means hit-call score of the fitted dose curve at least 0.9, where 1 is the maximum). The method, boiled down:
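Multiplexed TRANS reporter panel in HepG2; this component tracks PXR-Gal4-driven reporter mRNA after 24 h dosing, measured by RT-PCR with capillary electrophoresis fluorescence, fitted against DMSO.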

A short description of experiment [6]: ATG_NRF2_ARE_CIS: Attagene CIS-FACTORIAL HepG2 Assay for human Nuclear Factor Erythroid 2 Related Factor 2 (NFR2) response to Antioxidant Response Elements (ARE) (AID 2282992). The conditions noted are these: HepG2 Attagene ARE/NRF2 reporter, transcription factor activity; actives raise or lower the signal. The method, boiled down:
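Using transiently transfected HepG2 cells exposed for 24 h, reporter mRNA levels were determined by RT-PCR with fluorescent primer extension and capillary electrophoresis, analysed for gain or loss of signal against DMSO.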

Experiment [7] in a line: ATG_Oct_MLP_CIS: Attagene CIS-FACTORIAL HepG2 Assay for human Octamer-Binding Transcription Factor (Oct) (AID 2282993). Conditions: HepG2 Attagene cis-factorial Oct reporter, mRNA; actives raise or lower the signal. The method, boiled down: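 Multiplexed cis-reporter assay in human liver HepG2 cells, 24 h incubation. Reporter RNA amplified and labelled, then resolved by capillary electrophoresis; DMSO serves as negative control and baseline.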

For experiment [8], the target named is human Retinoic Acid Receptor beta (RARb), RARB (gene 5915) (UniProt P10826). The experiment can be described thus: ATG_RARb_TRANS: Attagene TRANS-FACTORIAL HepG2 Assay for human Retinoic Acid Receptor beta (AID 2283004; active means hit-call score of the fitted dose curve at least 0.9, where 1 is the maximum). The method, boiled down: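 Induction of reporter mRNA from a chimeric RARb-Gal4 construct was measured by RT-PCR, FAM labelling, HpaI digestion and capillary electrophoresis. Measurements followed 24 h compound treatment of transiently transfected human HepG2 liver cells, with DMSO as baseline.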

Experiment [9] has as its target Retinoic acid receptor alpha (Homo sapiens) (UniProt P10276). As to the kind of experiment: ATG_RARa_TRANS: Attagene TRANS-FACTORIAL HepG2 Assay for human Retinoic Acid Receptor alpha (RARa) (AID 2283005; active means hit-call score of the fitted dose curve at least 0.9, where 1 is the maximum). The method, boiled down:
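HepG2 cells transiently transfected with multiple reporter units expressing chimeric RARα-GAL4 fusion, with GAL4-UAS-driven reporters. After 24 h compound exposure, reporter mRNA induction quantified by RT-PCR and capillary electrophoresis with fluorescent labeling; gain-of-signal fitted relative to DMSO control.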

In experiment [10] the target is Peroxisome proliferator-activated receptor gamma (Homo sapiens) (UniProt P37231). As to the kind of experiment: ATG_PPARg_TRANS: Attagene TRANS-FACTORIAL HepG2 Assay for human Peroxisome Proliferator-activated Receptor-gamma (PPARg) (AID 2283007; active means hit-call score of the fitted dose curve at least 0.9, where 1 is the maximum). The method, boiled down:
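Read-out: reporter mRNA induction, detected by fluorescence after RT-PCR and capillary electrophoresis. Transiently transfected human HepG2 liver cells carrying a chimeric NR-Gal4 construct were dosed for 24 h; activity was fitted upward relative to DMSO.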

Experiment [11] deals with human Peroxisome Proliferator-activated Receptor alpha (PPARa), PPARA (gene 5465) (UniProt Q07869). As to the kind of experiment: ATG_PPARa_TRANS: Attagene TRANS-FACTORIAL HepG2 Assay for human Peroxisome Proliferator-activated Receptor alpha (PPARa) (AID 2283001; active means hit-call score of the fitted dose curve at least 0.9, where 1 is the maximum). The method, boiled down: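 Exposure: 24 h, transiently transfected HepG2 cells. Endpoint: GAL4-UAS reporter mRNA, RT-PCR with capillary electrophoresis fluorescence. Baseline: DMSO; increases fitted.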

Experiment [12] concerns the target human Retinoic Acid Receptor gamma (RARg), RARG (gene 5916) (UniProt P13631). As to the kind of experiment: ATG_RARg_TRANS: Attagene TRANS-FACTORIAL HepG2 Assay for human Retinoic Acid Receptor gamma (RARg) (AID 2283009; active means hit-call score of the fitted dose curve at least 0.9, where 1 is the maximum). The method, boiled down: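 Gain-of-signal relative to DMSO is reported from fluorescent capillary electrophoresis of RT-PCR reporter products. These came from HepG2 cells expressing transfected RARg-GAL4 chimeras with UAS reporters, harvested 24 h after dosing.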

Experiment [13] concerns the target human RAR-related Orphan Receptor gamma (RORg), RORC (gene 6097) (UniProt P51449). The experiment can be described thus: ATG_RORg_TRANS: Attagene TRANS-FACTORIAL HepG2 Assay for human RAR-related Orphan Receptor gamma (RORg) (AID 2283011; active means hit-call score of the fitted dose curve at least 0.9, where 1 is the maximum). The method, boiled down: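 Reporter transcripts from a transfected RORg-GAL4 chimera in HepG2 cells were quantified 24 h after dosing by RT-PCR, 6-FAM labelling, HpaI digestion and capillary electrophoresis; increases over DMSO baseline were fitted.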

A short description of experiment [14]: BSK_3C_TissueFactor: BioMAP Diversity Plus: 3C Assay for Tissue Factor Biomarker Activity (AID 2282997). The conditions noted are these: BioMAP 3C HUVEC, tissue factor biomarker readout; actives raise or lower the signal. The method, boiled down: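 Tissue factor on primary human umbilical vein endothelium was read by ELISA 24 h after dosing, gain or loss relative to DMSO. Cytotoxicity ran alongside via SRB (0.1%, TCA-fixed, 560 nm).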

Experiment [15] is described as follows: BSK_3C_uPAR: BioMAP Diversity Plus: 3C Assay for Urokinase-type plasminogen activator receptor (uPAR) Biomarker Activity (AID 2282998). The conditions noted are these: BioMAP 3C HUVEC, uPAR biomarker ELISA; actives raise or lower the signal. The method, boiled down: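 Dose primary human umbilical vein endothelial cells, incubate 24 h, measure cell-surface uPAR by ELISA, then fit the signal in both directions against the DMSO negative control.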

Experiment [16] can be described thus: BSK_3C_VCAM1: BioMAP Diversity Plus: 3C Assay for Vascular cell adhesion molecule 1 (VCAM1) Biomarker Activity (AID 2282999). The conditions noted are these: BioMAP 3C HUVEC, VCAM1 ELISA, cytokine-stimulated; actives raise or lower the signal. The method, boiled down: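 Vascular primary endothelium (human umbilical vein) was exposed to chemicals and assayed 24 h later. VCAM-1 levels came from ELISA, with DMSO serving as baseline for bidirectional fitting.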
(In general: In an ELISA, binding on a coated surface is turned into a signal by an enzyme label.)

A short description of experiment [17]: BSK_4H_Eotaxin3: BioMAP Diversity Plus: 4H Assay for Eotaxin 3 Biomarker Activity (AID 2283000). Conditions: primary human endothelial cells (HUVEC); actives raise or lower the signal. The method, boiled down:
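Human umbilical vein endothelial cells (BSK_4H system) dosed with test chemical; Eotaxin-3 (CCL26) measured by ELISA 24 h after dosing. Bidirectional curve fitting relative to DMSO negative control as baseline.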

Read-out in experiment [18]: Intercellular Adhesion Molecule 1 (ICAM1), ICAM1 (gene 3383)
As to the kind of experiment: BSK_3C_ICAM1: BioMAP Diversity Plus: 3C Assay for Intercellular Adhesion Molecule 1 (ICAM1) Biomarker Activity (AID 2283003). The conditions noted are these: primary human endothelial cells (HUVEC); actives raise or lower the signal. The method, boiled down:
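Using DMSO as baseline, bidirectional curve fitting was applied to ICAM-1 ELISA signals from HUVEC in the 3C system, measured 24 h after compound addition.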

The nature of experiment [19]: BSK_3C_Proliferation: Cell Proliferation Assessment in the BioMAP Diversity Plus: 3C Assay (AID 2283006).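 Further: potency may reflect either rise or fall in cell number versus DMSO.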 Conditions: primary human endothelial cells (HUVEC). The method, boiled down:
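Measured here: sulforhodamine B (0.1%) staining of TCA-fixed sub-confluent umbilical vein endothelial cultures 48 h post-dosing, absorbance 560 nm. DMSO served as negative control and baseline; both signal gain and loss were modelled.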

SMILES strings stand for the structures. Results filed as inconclusive are left out. Activity calls are given as the source filed them. How the source made its calls, unless noted: active means hit-call score of the fitted dose curve at least 0.9, where 1 is the maximum; inactive means score below 0.9.

human Peroxisome Proliferator-activated Receptor delta (PPARd), PPARD (gene 5467), sequence (Q03181 whole entry, looked up, the tested form may be a part): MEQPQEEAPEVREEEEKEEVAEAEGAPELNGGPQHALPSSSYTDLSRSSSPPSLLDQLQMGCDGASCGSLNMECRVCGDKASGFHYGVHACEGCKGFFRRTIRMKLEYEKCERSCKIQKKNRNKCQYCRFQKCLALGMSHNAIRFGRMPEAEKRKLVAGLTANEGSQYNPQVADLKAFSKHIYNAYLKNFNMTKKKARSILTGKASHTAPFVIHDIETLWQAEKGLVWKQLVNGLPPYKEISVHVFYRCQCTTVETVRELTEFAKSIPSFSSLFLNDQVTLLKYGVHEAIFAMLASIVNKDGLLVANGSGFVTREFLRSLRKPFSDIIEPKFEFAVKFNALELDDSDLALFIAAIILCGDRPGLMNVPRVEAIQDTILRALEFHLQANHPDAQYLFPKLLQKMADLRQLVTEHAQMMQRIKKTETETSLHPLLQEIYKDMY
Peroxisome proliferator-activated receptor gamma (Homo sapiens), sequence (P37231 whole entry, looked up, the tested form may be a part): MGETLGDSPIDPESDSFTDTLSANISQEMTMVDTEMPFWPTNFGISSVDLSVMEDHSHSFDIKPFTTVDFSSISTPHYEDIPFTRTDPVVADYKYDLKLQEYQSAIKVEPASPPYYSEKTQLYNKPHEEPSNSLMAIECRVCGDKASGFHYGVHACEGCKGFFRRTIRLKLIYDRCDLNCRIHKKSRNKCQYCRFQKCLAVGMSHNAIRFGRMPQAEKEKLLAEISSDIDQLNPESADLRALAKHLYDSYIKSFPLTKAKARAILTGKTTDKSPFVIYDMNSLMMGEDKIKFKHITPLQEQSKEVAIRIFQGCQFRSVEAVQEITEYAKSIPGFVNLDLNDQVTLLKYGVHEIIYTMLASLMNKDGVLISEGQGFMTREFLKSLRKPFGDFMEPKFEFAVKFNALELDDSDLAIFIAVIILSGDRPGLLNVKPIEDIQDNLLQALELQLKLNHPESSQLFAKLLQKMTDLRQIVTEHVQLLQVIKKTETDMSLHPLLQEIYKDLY
Myc proto-oncogene protein (Homo sapiens), sequence (P01106 whole entry, looked up): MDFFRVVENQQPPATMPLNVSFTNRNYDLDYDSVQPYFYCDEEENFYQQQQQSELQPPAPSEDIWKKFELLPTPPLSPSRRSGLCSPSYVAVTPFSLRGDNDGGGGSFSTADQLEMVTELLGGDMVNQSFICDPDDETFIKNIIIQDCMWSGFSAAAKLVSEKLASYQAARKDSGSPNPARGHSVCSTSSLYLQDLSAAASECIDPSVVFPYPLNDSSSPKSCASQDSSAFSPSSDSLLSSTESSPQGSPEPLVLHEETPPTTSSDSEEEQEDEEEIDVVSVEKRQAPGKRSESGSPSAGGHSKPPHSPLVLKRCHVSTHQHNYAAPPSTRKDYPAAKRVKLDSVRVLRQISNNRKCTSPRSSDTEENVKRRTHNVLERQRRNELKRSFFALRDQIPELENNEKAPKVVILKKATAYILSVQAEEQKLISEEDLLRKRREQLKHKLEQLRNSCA
Nuclear receptor subfamily 1 group I member 2 (Homo sapiens), sequence (O75469 whole entry, looked up, the tested form may be a part): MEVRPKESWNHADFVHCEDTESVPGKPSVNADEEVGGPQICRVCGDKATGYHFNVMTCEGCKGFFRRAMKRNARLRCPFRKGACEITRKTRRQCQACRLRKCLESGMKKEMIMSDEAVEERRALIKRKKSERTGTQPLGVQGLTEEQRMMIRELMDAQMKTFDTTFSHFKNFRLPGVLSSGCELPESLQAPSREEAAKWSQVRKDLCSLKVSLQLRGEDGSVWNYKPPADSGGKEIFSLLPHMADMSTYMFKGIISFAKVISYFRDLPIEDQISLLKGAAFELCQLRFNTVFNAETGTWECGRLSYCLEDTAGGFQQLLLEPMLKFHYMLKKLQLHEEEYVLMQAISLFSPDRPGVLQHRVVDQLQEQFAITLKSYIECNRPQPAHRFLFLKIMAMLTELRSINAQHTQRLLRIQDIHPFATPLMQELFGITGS
Cellular tumor antigen p53 (Homo sapiens), sequence (P04637 whole entry, looked up, the tested form may be a part): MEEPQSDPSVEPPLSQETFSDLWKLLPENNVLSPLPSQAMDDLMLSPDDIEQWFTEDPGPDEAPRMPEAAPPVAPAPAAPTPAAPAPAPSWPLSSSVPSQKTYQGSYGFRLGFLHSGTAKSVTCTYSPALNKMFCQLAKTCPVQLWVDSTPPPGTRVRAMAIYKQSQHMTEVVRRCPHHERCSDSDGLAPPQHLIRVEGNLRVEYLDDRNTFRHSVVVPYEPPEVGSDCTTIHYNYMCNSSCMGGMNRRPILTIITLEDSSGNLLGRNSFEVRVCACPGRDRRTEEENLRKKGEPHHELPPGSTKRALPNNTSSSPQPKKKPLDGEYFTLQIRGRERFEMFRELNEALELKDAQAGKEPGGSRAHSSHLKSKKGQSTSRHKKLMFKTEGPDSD
human Retinoic Acid Receptor beta (RARb), RARB (gene 5915), sequence (P10826 whole entry, looked up, the tested form may be a part): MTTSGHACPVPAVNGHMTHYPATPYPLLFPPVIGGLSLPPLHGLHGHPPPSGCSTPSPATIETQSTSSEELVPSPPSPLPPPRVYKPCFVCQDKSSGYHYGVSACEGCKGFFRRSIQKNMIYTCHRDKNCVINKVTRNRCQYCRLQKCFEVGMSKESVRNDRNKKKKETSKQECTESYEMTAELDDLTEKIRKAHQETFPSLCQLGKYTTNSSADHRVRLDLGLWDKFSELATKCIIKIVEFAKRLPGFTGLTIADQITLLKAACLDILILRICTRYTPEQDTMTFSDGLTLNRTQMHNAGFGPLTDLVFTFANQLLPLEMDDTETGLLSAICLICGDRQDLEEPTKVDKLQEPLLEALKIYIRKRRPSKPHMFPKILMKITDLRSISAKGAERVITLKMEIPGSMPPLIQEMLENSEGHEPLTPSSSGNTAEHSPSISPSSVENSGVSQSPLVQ
human Peroxisome Proliferator-activated Receptor alpha (PPARa), PPARA (gene 5465), sequence (Q07869 whole entry, looked up, the tested form may be a part): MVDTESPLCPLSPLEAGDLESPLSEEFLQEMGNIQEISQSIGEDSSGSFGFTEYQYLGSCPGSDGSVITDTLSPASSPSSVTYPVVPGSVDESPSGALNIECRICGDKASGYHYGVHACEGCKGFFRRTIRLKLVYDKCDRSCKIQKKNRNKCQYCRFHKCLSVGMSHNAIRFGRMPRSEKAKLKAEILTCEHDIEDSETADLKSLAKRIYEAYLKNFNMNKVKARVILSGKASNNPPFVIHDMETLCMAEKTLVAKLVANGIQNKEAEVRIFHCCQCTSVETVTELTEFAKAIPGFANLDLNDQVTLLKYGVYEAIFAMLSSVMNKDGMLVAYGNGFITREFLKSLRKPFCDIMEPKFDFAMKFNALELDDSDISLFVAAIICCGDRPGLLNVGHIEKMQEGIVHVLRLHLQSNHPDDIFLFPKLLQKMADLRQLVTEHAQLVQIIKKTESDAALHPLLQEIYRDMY
Retinoic acid receptor alpha (Homo sapiens), sequence (P10276 whole entry, looked up, the tested form may be a part): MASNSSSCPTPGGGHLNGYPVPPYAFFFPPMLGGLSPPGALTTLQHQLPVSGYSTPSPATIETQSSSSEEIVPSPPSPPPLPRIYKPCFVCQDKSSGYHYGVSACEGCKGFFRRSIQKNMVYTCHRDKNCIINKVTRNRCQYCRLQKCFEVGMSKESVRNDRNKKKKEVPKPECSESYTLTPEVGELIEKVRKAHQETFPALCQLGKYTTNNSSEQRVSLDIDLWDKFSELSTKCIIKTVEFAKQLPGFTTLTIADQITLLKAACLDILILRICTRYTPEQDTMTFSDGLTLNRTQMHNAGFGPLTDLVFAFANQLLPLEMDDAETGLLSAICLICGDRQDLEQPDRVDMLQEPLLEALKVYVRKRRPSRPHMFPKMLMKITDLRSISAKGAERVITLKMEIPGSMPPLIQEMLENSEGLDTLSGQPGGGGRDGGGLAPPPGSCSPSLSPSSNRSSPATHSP
human Retinoic Acid Receptor gamma (RARg), RARG (gene 5916), sequence (P13631 whole entry, looked up, the tested form may be a part): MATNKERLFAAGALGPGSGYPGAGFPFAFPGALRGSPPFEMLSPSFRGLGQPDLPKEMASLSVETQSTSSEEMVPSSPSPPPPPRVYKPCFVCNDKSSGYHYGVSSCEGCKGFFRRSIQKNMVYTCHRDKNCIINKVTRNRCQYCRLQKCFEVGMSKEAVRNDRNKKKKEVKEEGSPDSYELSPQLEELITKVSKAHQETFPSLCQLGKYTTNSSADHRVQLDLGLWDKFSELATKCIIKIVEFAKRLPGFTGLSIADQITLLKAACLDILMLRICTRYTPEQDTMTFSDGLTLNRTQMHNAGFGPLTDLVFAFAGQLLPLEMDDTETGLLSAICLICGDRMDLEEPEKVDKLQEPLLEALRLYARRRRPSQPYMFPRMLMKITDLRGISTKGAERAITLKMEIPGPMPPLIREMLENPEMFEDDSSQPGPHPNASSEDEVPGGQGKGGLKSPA
human RAR-related Orphan Receptor gamma (RORg), RORC (gene 6097), sequence (P51449 whole entry, looked up, the tested form may be a part): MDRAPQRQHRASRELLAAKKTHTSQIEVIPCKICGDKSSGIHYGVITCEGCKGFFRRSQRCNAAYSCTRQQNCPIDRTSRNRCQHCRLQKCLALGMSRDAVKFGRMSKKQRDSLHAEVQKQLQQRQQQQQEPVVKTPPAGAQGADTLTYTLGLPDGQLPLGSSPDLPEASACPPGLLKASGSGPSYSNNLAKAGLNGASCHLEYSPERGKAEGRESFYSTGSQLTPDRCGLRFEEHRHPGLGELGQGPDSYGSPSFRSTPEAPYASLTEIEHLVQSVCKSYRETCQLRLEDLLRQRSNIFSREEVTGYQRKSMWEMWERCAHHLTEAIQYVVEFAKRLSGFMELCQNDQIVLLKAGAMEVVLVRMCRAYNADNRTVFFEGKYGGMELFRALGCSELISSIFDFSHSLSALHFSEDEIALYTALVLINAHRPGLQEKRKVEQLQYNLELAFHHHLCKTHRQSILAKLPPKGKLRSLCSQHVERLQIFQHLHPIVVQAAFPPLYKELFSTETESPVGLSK

For the compound `Cc1c(Cl)cccc1[N+](=O)[O-]`, the result in experiment [1], in experiment [2], in experiment [3], in experiment [4] and in experiment [5] was inactive.
Broadly, the AC50 is the midpoint of the concentration-response curve, whichever way the signal moves. `CCc1cc(C(C)(C)C)c(O)c(C(C)(C)C)c1`: the call in experiment [1], in experiment [7], in experiment [3], in [8] and in [9] was inactive. The concentration at half-maximal activity (AC50) in experiment [6] was 52.6 µM (active); in experiment [10], 61 µM (active); in experiment [5] it was 26.8 µM (active).
As for `CCN(CCN)c1cccc(C)c1`, the result in experiment [1], in [6], in experiment [7], in experiment [3], in [11] and in experiment [8] was inactive. Moreover, the outcome in experiment [10], in [5] and in [12] was inactive.
For the compound `COC(C)(C)CCO`, the compound was called inactive in experiment [1], in experiment [6], in experiment [7], in experiment [3], in experiment [11] and in [4]. Besides, the compound was called inactive in experiment [8], in experiment [5] and in [13].
As for `CCCCC(CC)(CO)CO`, the result in [1], in experiment [6], in [7], in [3], in experiment [10] and in experiment [5] was inactive.
With `CCC(C)c1cc([N+](=O)[O-])cc([N+](=O)[O-])c1OC(=O)OC(C)C` (centres undefined), the result in experiment [1], in [7], in experiment [11], in experiment [4], in experiment [8] and in experiment [9] was inactive. Moreover, the compound was classed as inactive in [12]. Also, the AC50 was 5.1 µM (active) in experiment [6]; 25 µM (active) in [3]; 9.93 µM (active) in experiment [14]; 11.3 µM (active) in [15]; 19.4 µM (active) in experiment [16]; 8.5 µM (active) in [17]. In addition, the AC50 in [18] is 29.1 µM (active); in experiment [19] it was 5.44 µM (active); in experiment [10], 0.774 µM (active); in [5], 1.58 µM (active).

The values above are taken from PubChem BioAssay (EPA / NIEHS).
